Assay [1] has as its system PRMT1 (protein arginine N-methyltransferase 1). Description: PRMT1 binders on small-molecule microarrays, primary screen, biochemical, small-molecule microarray, 635 nm fluorescence (AID 1088).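 Note: binding of Prmt1 protein to compounds spotted on small-molecule microarray slides.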 The conditions noted are these: small-molecule microarray binding, higher = more signal.
Assay [2] is described as follows: yeast growth modulation, basal conditions, primary screen, YJM789 clinical isolate, OD600, 24 h (AID 1089).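 Note: growth of clinical yeast isolate S. cerevisiae YJM 789 seeded 1000 cells per well; test concentration not given here.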 The settings on record: S. cerevisiae YJM789 growth, higher = more signal, called active from +8 up or from −8 down.
A short description of assay [3]: fission yeast growth modulation, primary screen, strain 972, OD600, 24 h, no modulator (AID 1090).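 Note: basal condition with compound alone and no growth modifier present; test concentration not given here.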 The conditions noted are these: S. pombe 972 growth, higher = more signal, called active from +8 up or from −8 down.
Assay [4] is described as follows: S. cerevisiae growth modulation with rapamycin, primary screen, strain BY4716, OD600, 96 h (AID 1091). Note: test concentration not given here. The settings on record: higher = more signal, called active from +8 up or from −8 down.
Assay [5] deals with Torsin-1A-interacting protein 2 (Homo sapiens) (UniProt Q8NFQ8). Description: LULL1 binders on small-molecule microarray, primary screen, cell lysate, human LULL1 lysate, 635/667 nm fluorescence (AID 1092).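 Note: probe is lysate of COS7 cells overexpressing human LULL1; score merges per-feature 667 nm fluorescence with signal-to-noise.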 The conditions noted are these: hLULL1 lysate binding, 635 nm fluorescence, higher = more signal.
Assay [6] is described as follows: E. coli growth modulation, two-sided OD650, primary screen, E. coli filamentation project, strain DRC41, 24 h (AID 1093).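 Note: MC1000 strain lacking acrAB efflux and sulA so SOS filamentation is blocked; test concentration not given here.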 The conditions noted are these: OD650, 24 h, higher = more signal, called active from +8 up or from −8 down.
The nature of assay [7]: small-molecule microarray binders of probe aLefty2, primary screen, biochemical, biotinylated probe, 635/667 nm fluorescence (AID 1094).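 Note: score merges spot fluorescence near 667 nm with spot signal-to-noise ratio.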 The conditions noted are these: higher = more signal.
The subject of assay [8] is Noggin (protein binding on small-molecule microarray). Description: Noggin binders on small-molecule microarray, primary screen, biochemical, 635/667 nm fluorescence (AID 1095).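 Note: score merges 667 nm feature fluorescence with signal to noise over triplicate slides.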 The conditions noted are these: 635 nm fluorescence, higher = more signal.
Assay [9] concerns the target Neurogenic locus notch homolog protein 3 (Homo sapiens) (UniProt Q9UM47). The assay is described as follows: NOTCH3 binders on small-molecule microarray, primary screen, biochemical, 635/667 nm fluorescence (AID 1096). The settings on record: NOTCH3 binding, 635 nm fluorescence, higher = more signal.
A short description of assay [10]: small-molecule microarray binders of probe aEGFR, primary screen, biochemical, biotinylated probe, 635/667 nm fluorescence (AID 1097).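 Note: probe is a biotinylated anti-EGFR antibody binding compounds printed on slides; score combines fluorescence near 667 nm and signal to noise of each spot.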 The conditions noted are these: higher = more signal.
For assay [11], the system named is Plasmodium falciparum Sir2 (PF13_0152, Sir2A). The assay is described as follows: pfSir2 binders on small-molecule microarrays, primary screen, biochemical, small-molecule microarray, 635 nm fluorescence (AID 1098).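 Note: score merges spot fluorescence intensity with its signal-to-noise ratio.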 The conditions noted are these: small-molecule microarray binding, fluorescence 635 nm; higher = more signal.
Assay [12] is described as follows: small-molecule microarray binders of probe aDKK1, primary screen, biochemical, biotinylated probe, 635/667 nm fluorescence (AID 1099).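 Note: score merges 667nm spot fluorescence with signal to noise across triplicate slides; reference of the scale not given here.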 The settings on record: higher = more signal.
Assay [13] in a line: small-molecule microarray binders of probe aCHRDL2, primary screen, biochemical, biotinylated probe, 635/667 nm fluorescence (AID 1100). The conditions noted are these: higher = more signal.
Assay [14] is described as follows: splicing luciferase reporter signal modulators, primary screen, spliceosome inhibition project, cell-based, HEK293, splice +/- reporter (AID 1101).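 Note: HEK293 cells carrying a splicing-competent luciferase reporter gene; test concentration not given here.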 The conditions noted are these: luminescence, 24 h, higher = more signal, called active from +8 up or from −8 down. (In general: A reporter such as luciferase makes a cellular process visible.)
Assay [15] concerns the target Fibroblast growth factor 10 (Homo sapiens) (UniProt O15520). The assay is described as follows: FGF10 binders on small-molecule microarrays, primary screen, biochemical, small-molecule microarray, 635 nm fluorescence (AID 1102). The settings on record: FGF10 binding, fluorescence 635 nm, higher = more signal.
For assay [16], the system named is glycogen synthase kinase-3 (GSK3A per assay name; protocol says GSK3B). Description: GSK3 binders on small-molecule microarrays, primary screen, biochemical, small-molecule microarray, 635 nm fluorescence, GSK3A (AID 1103). Note: the record names both GSK3A and GSK3B. The settings on record: small-molecule microarray binding, fluorescence 635 nm; higher = more signal.
The target in assay [17] is Epidermal growth factor receptor (Homo sapiens) (UniProt P00533). The assay is described as follows: EGFR binders on small-molecule microarrays, primary screen, biochemical, small-molecule microarray, 635 nm fluorescence (AID 1104).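 Note: score merges 667 nm emission intensity with spot signal to noise over triplicate slides.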 The settings on record: EGFR binding, higher = more signal.
Assay [18] concerns the target Follistatin-related protein 3 (Homo sapiens) (UniProt O95633). The assay is described as follows: FSTL3 binders on small-molecule microarrays, primary screen, biochemical, small-molecule microarray, 635 nm fluorescence (AID 1105).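 Note: score merges emission near 667 nm and signal to noise per printed spot across three slides.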 The conditions noted are these: FSTL3 binding, higher = more signal.
The target of assay [19] is Dickkopf-related protein 1 (Homo sapiens) (UniProt O94907). The assay is described as follows: DKK1 binders on small-molecule microarrays, primary screen, biochemical, small-molecule microarray, 635 nm fluorescence scan (AID 1106).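 Note: score merges emission near 667 nm with signal to noise over three replicate slides.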 The conditions noted are these: DKK1 binding, higher = more signal.
Assay [20] concerns Inhibin beta A chain (activin A). The assay is described as follows: INHBA (activin A) binders on microarrays, primary screen, biochemical, small-molecule microarray, 635 nm fluorescence scan (AID 1107).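 Note: mouse activin A protein probed at 4.33 µg/mL on printed slides; score merges bound-protein fluorescence near 667 nm with spot signal-to-noise.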 The settings on record: small-molecule microarray binding, higher = more signal.

Active and inactive are the calls of the source.

Fibroblast growth factor 10 (Homo sapiens), sequence (O15520 whole entry, looked up): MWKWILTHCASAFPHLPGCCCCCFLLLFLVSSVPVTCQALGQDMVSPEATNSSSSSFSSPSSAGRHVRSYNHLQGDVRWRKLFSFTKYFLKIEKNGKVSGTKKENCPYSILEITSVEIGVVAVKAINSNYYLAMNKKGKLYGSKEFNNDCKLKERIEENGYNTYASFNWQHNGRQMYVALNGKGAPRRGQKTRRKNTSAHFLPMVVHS
Follistatin-related protein 3 (Homo sapiens), sequence (O95633 whole entry, looked up): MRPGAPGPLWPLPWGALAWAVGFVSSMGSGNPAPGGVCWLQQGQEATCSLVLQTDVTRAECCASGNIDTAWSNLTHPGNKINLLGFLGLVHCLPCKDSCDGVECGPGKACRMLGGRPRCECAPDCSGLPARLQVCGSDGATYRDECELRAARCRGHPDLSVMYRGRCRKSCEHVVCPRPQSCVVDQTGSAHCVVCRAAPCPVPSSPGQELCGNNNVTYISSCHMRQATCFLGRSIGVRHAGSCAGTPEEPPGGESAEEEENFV
Dickkopf-related protein 1 (Homo sapiens), sequence (O94907 whole entry, looked up): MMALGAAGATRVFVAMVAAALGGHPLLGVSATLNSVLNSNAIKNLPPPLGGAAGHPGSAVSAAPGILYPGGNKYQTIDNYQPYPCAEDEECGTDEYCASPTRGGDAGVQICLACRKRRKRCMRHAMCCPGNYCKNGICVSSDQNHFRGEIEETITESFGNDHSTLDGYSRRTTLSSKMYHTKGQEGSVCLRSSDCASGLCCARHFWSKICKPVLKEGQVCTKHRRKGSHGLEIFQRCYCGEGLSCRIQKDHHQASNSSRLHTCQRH
Torsin-1A-interacting protein 2 (Homo sapiens), sequence (Q8NFQ8 whole entry, looked up): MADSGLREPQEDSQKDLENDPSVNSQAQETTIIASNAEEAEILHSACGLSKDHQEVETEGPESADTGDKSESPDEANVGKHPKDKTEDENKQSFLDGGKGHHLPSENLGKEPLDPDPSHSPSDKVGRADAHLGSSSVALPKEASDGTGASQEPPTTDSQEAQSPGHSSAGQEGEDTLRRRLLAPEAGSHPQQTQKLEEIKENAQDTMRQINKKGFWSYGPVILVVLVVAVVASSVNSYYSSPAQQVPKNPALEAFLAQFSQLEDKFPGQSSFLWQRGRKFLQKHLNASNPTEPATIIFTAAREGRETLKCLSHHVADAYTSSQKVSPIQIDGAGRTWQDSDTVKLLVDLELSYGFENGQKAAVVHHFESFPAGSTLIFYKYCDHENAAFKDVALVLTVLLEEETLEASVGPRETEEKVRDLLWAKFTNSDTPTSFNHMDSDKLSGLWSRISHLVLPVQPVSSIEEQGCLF
Neurogenic locus notch homolog protein 3 (Homo sapiens), sequence (Q9UM47 whole entry, looked up): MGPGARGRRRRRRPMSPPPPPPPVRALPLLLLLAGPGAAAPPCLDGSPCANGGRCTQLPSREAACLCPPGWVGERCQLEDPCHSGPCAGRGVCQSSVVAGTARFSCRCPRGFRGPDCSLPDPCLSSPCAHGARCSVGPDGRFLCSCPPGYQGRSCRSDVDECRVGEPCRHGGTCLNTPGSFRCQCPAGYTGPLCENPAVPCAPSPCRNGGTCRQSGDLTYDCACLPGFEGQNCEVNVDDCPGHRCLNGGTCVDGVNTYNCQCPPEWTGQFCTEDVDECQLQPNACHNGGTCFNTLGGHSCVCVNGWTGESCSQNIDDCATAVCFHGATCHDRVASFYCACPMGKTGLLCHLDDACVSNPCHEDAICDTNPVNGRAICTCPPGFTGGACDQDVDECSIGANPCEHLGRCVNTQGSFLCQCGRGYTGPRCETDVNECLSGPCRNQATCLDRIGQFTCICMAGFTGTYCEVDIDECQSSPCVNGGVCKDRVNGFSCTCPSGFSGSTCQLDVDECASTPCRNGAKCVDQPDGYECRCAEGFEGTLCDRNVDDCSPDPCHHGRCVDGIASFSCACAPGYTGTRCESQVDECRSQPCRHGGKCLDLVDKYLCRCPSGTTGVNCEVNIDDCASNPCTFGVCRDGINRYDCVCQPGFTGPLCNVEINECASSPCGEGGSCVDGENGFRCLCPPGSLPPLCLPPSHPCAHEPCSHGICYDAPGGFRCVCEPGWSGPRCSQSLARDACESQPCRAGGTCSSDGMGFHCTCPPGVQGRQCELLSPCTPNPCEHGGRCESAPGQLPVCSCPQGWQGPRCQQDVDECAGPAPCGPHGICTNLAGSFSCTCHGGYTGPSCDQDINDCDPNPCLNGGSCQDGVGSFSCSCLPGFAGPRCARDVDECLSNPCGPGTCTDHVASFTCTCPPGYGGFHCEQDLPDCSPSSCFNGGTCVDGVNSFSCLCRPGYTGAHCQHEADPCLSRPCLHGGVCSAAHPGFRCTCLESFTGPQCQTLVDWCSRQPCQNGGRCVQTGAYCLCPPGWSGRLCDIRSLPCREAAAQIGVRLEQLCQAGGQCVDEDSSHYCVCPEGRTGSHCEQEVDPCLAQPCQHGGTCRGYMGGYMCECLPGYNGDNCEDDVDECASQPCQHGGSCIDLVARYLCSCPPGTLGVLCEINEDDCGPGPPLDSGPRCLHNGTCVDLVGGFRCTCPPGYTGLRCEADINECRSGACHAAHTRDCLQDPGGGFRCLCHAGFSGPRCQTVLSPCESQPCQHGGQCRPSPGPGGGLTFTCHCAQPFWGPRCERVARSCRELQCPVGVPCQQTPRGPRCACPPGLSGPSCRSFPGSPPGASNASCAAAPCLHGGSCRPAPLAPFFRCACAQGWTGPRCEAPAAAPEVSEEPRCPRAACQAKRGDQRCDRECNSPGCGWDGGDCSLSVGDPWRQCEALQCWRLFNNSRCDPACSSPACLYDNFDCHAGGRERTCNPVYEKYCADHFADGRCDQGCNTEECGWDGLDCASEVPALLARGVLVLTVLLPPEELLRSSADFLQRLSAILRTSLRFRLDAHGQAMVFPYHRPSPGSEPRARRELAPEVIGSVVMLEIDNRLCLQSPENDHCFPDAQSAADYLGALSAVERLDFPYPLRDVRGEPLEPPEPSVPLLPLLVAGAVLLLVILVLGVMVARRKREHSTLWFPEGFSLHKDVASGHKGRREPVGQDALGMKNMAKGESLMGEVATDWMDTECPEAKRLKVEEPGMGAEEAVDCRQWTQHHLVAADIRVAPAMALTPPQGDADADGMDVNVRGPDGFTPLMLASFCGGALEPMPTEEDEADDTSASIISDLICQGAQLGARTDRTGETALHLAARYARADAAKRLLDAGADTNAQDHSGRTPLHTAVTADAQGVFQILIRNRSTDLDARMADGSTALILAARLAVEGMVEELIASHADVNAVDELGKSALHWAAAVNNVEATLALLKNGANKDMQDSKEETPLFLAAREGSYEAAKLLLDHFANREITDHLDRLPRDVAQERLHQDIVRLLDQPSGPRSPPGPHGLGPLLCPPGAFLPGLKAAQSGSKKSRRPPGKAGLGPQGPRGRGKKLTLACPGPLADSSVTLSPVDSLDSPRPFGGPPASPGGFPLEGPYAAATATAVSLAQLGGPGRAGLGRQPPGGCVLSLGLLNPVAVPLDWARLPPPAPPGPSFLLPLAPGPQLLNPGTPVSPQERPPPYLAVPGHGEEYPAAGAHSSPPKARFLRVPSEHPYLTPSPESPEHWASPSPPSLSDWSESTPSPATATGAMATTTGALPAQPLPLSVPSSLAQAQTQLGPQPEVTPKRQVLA
Epidermal growth factor receptor (Homo sapiens), sequence (P00533 whole entry, looked up): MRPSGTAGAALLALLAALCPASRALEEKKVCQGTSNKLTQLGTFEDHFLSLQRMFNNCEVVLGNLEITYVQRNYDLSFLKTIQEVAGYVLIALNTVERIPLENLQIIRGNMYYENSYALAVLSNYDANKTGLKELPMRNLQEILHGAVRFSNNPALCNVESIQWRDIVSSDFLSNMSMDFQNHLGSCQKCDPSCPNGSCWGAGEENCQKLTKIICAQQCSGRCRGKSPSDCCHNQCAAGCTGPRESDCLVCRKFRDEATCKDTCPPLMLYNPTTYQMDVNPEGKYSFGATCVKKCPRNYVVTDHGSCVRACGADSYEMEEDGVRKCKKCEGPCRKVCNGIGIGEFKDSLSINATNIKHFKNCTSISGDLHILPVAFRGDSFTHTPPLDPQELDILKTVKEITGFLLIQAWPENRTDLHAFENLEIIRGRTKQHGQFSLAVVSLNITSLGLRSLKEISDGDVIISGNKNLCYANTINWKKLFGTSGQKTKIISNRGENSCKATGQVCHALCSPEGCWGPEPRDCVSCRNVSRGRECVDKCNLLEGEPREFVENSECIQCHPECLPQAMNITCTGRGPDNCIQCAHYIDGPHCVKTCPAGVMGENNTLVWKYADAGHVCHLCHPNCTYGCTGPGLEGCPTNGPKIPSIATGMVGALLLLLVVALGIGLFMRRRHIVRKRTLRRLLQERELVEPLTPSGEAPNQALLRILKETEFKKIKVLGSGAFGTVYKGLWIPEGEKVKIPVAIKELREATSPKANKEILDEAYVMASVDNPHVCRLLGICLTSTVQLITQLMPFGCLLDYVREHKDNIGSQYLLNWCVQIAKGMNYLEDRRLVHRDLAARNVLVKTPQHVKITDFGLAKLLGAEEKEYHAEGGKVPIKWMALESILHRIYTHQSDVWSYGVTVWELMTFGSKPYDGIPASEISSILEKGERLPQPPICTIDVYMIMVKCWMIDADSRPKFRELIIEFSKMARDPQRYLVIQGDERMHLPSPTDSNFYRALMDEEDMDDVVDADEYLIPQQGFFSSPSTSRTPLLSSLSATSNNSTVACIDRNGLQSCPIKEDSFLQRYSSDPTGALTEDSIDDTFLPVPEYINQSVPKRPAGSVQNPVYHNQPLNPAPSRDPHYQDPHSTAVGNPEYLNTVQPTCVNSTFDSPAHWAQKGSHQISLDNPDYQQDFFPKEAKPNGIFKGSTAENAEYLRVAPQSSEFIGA

For the compound `C/C=C/CN(C(=O)C#Cc1ccccc1)[C@H](CO[Si](C)(C)C(C)(C)C)c1ccccc1`, the composite z-score was 0.437 in assay [1]; 0.571 in [5]; -0.192 in [7]; -1.01 in [8]; -1.35 in assay [9]; -0.595 in [10]. The composite z-score in [11] was -0.435; in assay [12] it was -0.65; in [13] it was -0.169; in assay [15], -1.27; in assay [16], -0.0745; in assay [17], -1.37. Further, the figures for the composite z-score in assay [18], in [19] and in assay [20] were -1.44, -0.72 and 1.19, respectively. Further, the z-score in [2] was -0.185 (inactive); in assay [3], -0.463 (inactive); in [4], -0.177 (inactive); in [6] it was 2.76 (inactive); in assay [14], -3.21 (inactive).
With `CCCCCCc1nc(-c2ccc(OC)nc2)cc2c1[Si](C(C)C)(C(C)C)OC2`, the composite z-score in assay [1] was -0.741; in assay [5] it was -0.342; in assay [7] it was -0.143; in assay [8] it was -0.374; in assay [9] it was -0.123; in [10], -0.24. Moreover, the composite z-score in assay [11] was 0.0342; in assay [12], -0.251; in [13], -0.037; in assay [15], -0.322; in assay [16], -0.574; in assay [17], -0.459. Moreover, the composite z-score is -0.351 in assay [18], -0.329 in assay [19] and 0.96 in [20]. Also, the z-score in assay [2] was -0.1 (inactive); in assay [3], -0.283 (inactive); in assay [4] it was -0.218 (inactive); in assay [6] it was -0.647 (inactive); in [14], -0.589 (inactive).
Turning to `O=C1C2C=CC(C(O)c3cccs3)N(Nc3ccccc3)C2C(=O)N1c1ccccc1` (stereo not given), the composite z-score is -0.435 in assay [1]; 3.11 in [5]; -0.0329 in [7]; -0.448 in assay [8]; 0.365 in [9]; -0.0583 in assay [10]. Further, the composite z-score is 0.695 in [11]; 0.742 in assay [12]; 0.467 in assay [13]; 0.0597 in assay [15]; -0.828 in assay [16]; 0.0148 in assay [17]. Further, the results for the composite z-score in [18], in assay [19] and in assay [20] were -0.03, 0.034 and 1.42, respectively. Besides, the z-score is 0.521 (inactive) in assay [2]; -0.175 (inactive) in [3]; 0.231 (inactive) in assay [4]; 0.0249 (inactive) in [6]; -0.145 (inactive) in assay [14].
With `COC(=O)[C@@]1(Cc2ccc(OC)cc2)[C@H]2c3cc(C(=O)N4CCCC4)n(CCc4ccc(OC)c(Br)c4)c3C[C@H]2CN1C(=O)c1ccccc1`, the composite z-score in assay [1] was -1.11; in assay [5] it was 3.27; in [7], 0.153; in [8], -0.802; in assay [9], -0.0445; in assay [10] it was -0.0357. Besides, the composite z-score is 1.31 in [11]; 0.801 in [12]; 0.904 in assay [13]; 0.714 in assay [15]; -0.199 in [16]; 0.0993 in assay [17]. In addition, the values for the composite z-score in [18], in assay [19] and in assay [20] were -0.457, -0.858 and 1.03, respectively. The z-score in assay [2] is 0.0024 (inactive); in assay [3], 0.111 (inactive); in assay [4], -0.751 (inactive); in assay [6] it was 0.615 (inactive); in assay [14], -0.947 (inactive).
Take `COc1ccc(CCNC(=O)[C@@]2(C)c3ccccc3C(=O)N(Cc3cc(C(F)(F)F)cc(C(F)(F)F)c3)[C@H]2c2ccc(CO)cc2)cc1`: the composite z-score in assay [1] came out at 1.53; in [5], 1.7; in [7], 0.795; in assay [8] it was 0.179; in assay [9], 0.0336; in assay [10] it was 0.577. The composite z-score in assay [11] came to 0.569; in assay [12] it was 1.64; in assay [13], 1.02; in assay [15], 0.329; in [16], 0.651; in assay [17], 0.875. Besides, the composite z-score in assay [18] is 0.371; in assay [19] it was 0.338; in assay [20], -0.307. Further, the z-score is 0.182 (inactive) in [2]; -0.836 (inactive) in assay [3]; 1.09 (inactive) in [4]; 1.02 (inactive) in assay [6]; -0.926 (inactive) in [14].

Source of the values: PubChem BioAssay.
